Compounds with a hit are over-represented: about 2.1% of the library has one in this group of screens.
TDP-43 yeast inh: TDP-43 toxicity inhibition in yeast | TDP-43 expressing yeast growth rescue, BacTiter-Glo, 24 h | Potency, µM (top dose mostly 46.1 µM), for the others: top-dose growth rescue (activation), most hits filed as activators | 410,000 tested, 1.8% active; further: % of control where 0% means no effect; nearly all actives have a fitted effect of over 50% in size
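Luminescence from BacTiter-Glo reports growth of TDP-43-expressing yeast after 24 hr at 30 deg C with compound. Cells were raffinose-pregrown to mid-log, then seeded in galactose medium at OD600=0.02.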
aSyn yeast inh: rescues yeast growth from alpha-synuclein toxicity; AID 652106; Potency, µM (top dose mostly 46.1 µM), without a hit: at the top dose growth rescue (activation), usual class: activators; 370,000 tested, 0.14% active; Yeast expressing alpha-synuclein, growth rescue, BacTiter-Glo, 24 h; further: % of control where 0% means no effect; nearly all actives have a fitted effect of over 65% in size
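Readout is rescue of growth in alpha-synuclein-expressing yeast, so inhibitors of toxicity appear as activators. Growth after 24 hr at 30 deg C in galactose medium is quantified by luminescence.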
Abeta yeast res: restores growth of yeast expressing A-beta42 peptide. Potency, µM (highest dose often 46.1 µM), usual class: activators. AID 1347071. 410,000 tested, 0.063% active. yeast expressing A-beta42, growth rescue, OD600, 48 h; response scale: 0% DMSO, 100% iron-clioquinol control; further: nearly all actives have a fitted effect of over 55% in size
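Growth rescue measured by 600 nm absorbance after 48 h yeast culture at 30 C with compound. Values normalized between DMSO and an equimolar ferric chloride plus clioquinol control.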
FUS yeast rescue: FUS proteinopathy suppression in yeast. 390,000 tested, 0.24% active. S. cerevisiae FUS-expressing, growth rescue, OD600, 24 h. Potency, µM (top dose mostly 76.6 µM), hits mostly activators. AID 1347120;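 further: plate controls were DMSO vehicle for no effect and reference control for full effect; nearly all actives have a fitted effect of over 55% in size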
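Steps: raffinose overnight preculture; dilution to OD 0.005 in 2% galactose minimal medium; compound addition (concentration series); 24hr at 30C, 99% humidity; absorbance read at 600 nm.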
* = called active by the depositor; i = inactive; ? = inconclusive; · = no result shown. The call rests on the fitted dose curve; in most records, active means well fitted curve in the direction sought with a large enough effect; inconclusive means small, poorly fitted or top-dose-only effect, or another doubt; inactive means no such curve, though single readings can be large; an effect the other way counts as inactive or inconclusive. Potency means the concentration at half of the fitted maximal effect.

SMILES	TDP-43 yeast inh	aSyn yeast inh	Abeta yeast res	FUS yeast rescue
Cc1ccc(N2CC(NC(=O)Cc3cccs3)CC2=O)cc1C (stereo unspecified)	19%	·	i	i
COc1cccc(NCc2nnc(SC(C(=O)N(C)C)c3ccccc3)n2C2CCCCC2)c1 (stereo unspecified)	·	6%	·	·
O=C(NC(=S)NNC(=O)c1ccco1)c1ccccc1	?	13µM*	?	i
CCC(=O)NC(c1ccco1)c1cc(Cl)c2cccnc2c1O (stereo unspecified)	17%	11µM*	i	i
COc1ccccc1Nc1sc(C(=O)c2ccc3c(c2)OCO3)c(N)c1S(=O)(=O)c1ccccc1	13%	-9%	i	i
COCCCNC(=S)N1CCN(c2nc(-c3ccc(F)cc3)cs2)CC1	22µM*	-2%	?	?
CCCOc1ccccc1N/C(=N/c1nc(C)cc(C)n1)NC(=O)COc1ccc(OC)cc1	2.2µM*	-26%	i	?
CCOc1cccc(-c2nnc3sc(C4CCCCC4)nn23)c1	18µM*	-5%	i	?
COc1cc(C(O)c2nc(-c3cccc(C(C)C)c3)cs2)ccc1F (stereo unspecified)	22µM*	-20%	i	i
Nc1cc2c(cc1Cl)-c1ccccc1C2	13µM*	16%	i	·
O=C(Nc1ccccc1Sc1ccccc1)c1ccccc1	11µM*	-1%	?	i
O=C(NCCCc1cnc[nH]1)NCCCN(Cc1ccc(Cl)cc1)c1ccc(Br)cn1	·	-9%	·	·
COc1ccc(C(=O)NCCc2csc(-c3ccc(Cl)cc3)n2)c(OC)c1	20µM*	·	i	?
CC(C)Nc1ncnc2c1cnn2-c1ccccc1	?	2%	i	i
C=CCN1C(=O)[C@@H](CC(=O)NCc2ccccc2)[C@]2(C(=O)OCC)CCCCC/C=C/12	·	·	·	i
O=C(OCc1cn(Cc2ccccc2)nn1)N1CCCC1	·	·	·	i
CC1CCN(c2nc(-c3ccco3)c3c(c2C#N)CC(C)(C)OC3)CC1	11µM*	4%	i	i
Cc1ccc(SCC(=O)OC(C)C(=O)N2CCc3ccccc32)cc1 (stereo unspecified)	-2%	1%	i	i
O=C(CSc1nc2ccc([N+](=O)[O-])cc2s1)NCC1CCCO1 (stereo unspecified)	15%	4%	i	i
CCOC(=O)c1ccccc1NC(=O)Cn1cc(C(=O)c2cccc(OC)c2)c(=O)c2ccc(C)nc21	0%	·	i	i
COc1cc(C)c(NC(C)C(=O)c2c(C)[nH]c3ccccc23)cc1OC (stereo unspecified)	·	-4%	·	·
O=S(=O)(c1cccc2nsnc12)N1CCN(c2ccccc2F)CC1	16µM*	14%	i	i
COc1ccccc1NC(=O)c1c(C)nn(-c2ccccc2)c1Cl	25µM*	0%	i	i
CC(=O)Nc1ccc(C(=O)Nc2nc(-c3ccccn3)cs2)cc1	10%	-12%	i	?
COc1ccc(OC)c(NC(=O)Cn2cnc3sc(C)c(S(=O)(=O)N4CCN(c5ccccc5OC)CC4)c3c2=O)c1	17%	·	i	i
SMILES	TDP-43 yeast inh	aSyn yeast inh	Abeta yeast res	FUS yeast rescue
CCS(=O)(=O)c1nc2ccccc2n1Cc1ccccc1Cl	16µM*	-4%	i	i
CCCCc1c(-c2cccc(Br)c2)ncn1CCc1ccccc1OC	25µM*	3%	i	i
N#Cc1ccc(-c2nc3ccc(Cl)cn3c2Cc2cccc(F)c2)cc1	0%	-1%	i	i
Cc1nnc2c3ccccc3nc(Nc3cccc(O)c3)n12	35µM*	·	i	i
Nc1nc(N)c2c(Oc3ccc(F)cc3)cccc2n1	·	8%	·	·
COc1ccc2c(c1)N=C(c1[nH]c3ccccc3c1CCN1C(=O)c3ccccc3C1=O)[C@]2(O)CCN1C(=O)c2ccccc2C1=O	·	·	·	18µM*
CCc1ccc2nc(N3CCN(C(=O)c4ccco4)CC3)sc2c1	14µM*	·	i	?
O=C(NC(=S)NC1CCCCCC1)c1cncc(Br)c1	16µM*	-14%	?	·
N/C(=N\OC(=O)Cc1ccc(-c2ccccc2)cc1)c1ccccn1	13µM*	-1%	i	i
CN(/N=C/c1ccccc1Cl)c1ncc(Cl)cc1C(F)(F)F	0%	-9%	i	i
Cc1cccc(NC(=O)c2ccc(COc3ccccc3)o2)n1	?	-6%	i	i
Cc1ccc(OCc2nnc(SCC(=O)c3ccc(-c4ccccc4)cc3)n2Cc2ccco2)cc1	·	·	·	i
Cc1ccc(C)c(N2CCN(C(=O)c3cc4sccc4n3C)CC2)c1	14%	0%	i	?
c1ccc(-c2ccc(CNc3nc(-c4ccccn4)nnc3-c3ccccc3)cc2)cc1	·	·	·	20µM*

High-throughput results: PubChem BioAssay, National Center for Advancing Translational Sciences (NCATS)
